# Measurements: PubChem BioAssay (Tox21)
# Values joined by “and” are separate entries in the source; they are usually repeats but may differ in a detail not shown here. Equal entries are not always repeated. Inconclusive results are not listed. Entries that show only a call come without a potency. A structure can be active in one record and inactive in another. Active and inactive are the calls of the source. The call rests on the fitted dose curve; in most records, active means well fitted cell-killing curve with a large enough effect in the repeat runs; inconclusive means weak or mixed curves; inactive means flat fitted curve, though single readings scatter.
# Experiment: qHTS assay to identify small molecule antagonists of the estrogen related receptor (ERR) signaling pathway from Tox21 library - cell viability counter screen (AID 1224834); further: nearly all actives have a fitted effect of over 30% in size
# Conditions: ERR reporter cells viability, CellTiter-Fluor, 17.5 h; series mostly up to 92.4 µM; viability change, negative = cytotoxic: at the top concentration
# From the text: National Center for Advancing Translational Sciences [NCATS]
# NIH Chemical Genomics Center [NCGC]
# U.S. Environmental Protection Agency [EPA]
# National Institutes of Environmental Health Sciences [NIEHS]
# National Toxicology Program [NTP]
# U.S. Food and Drug Administration [FDA]
# Estrogen related receptors (ERRs), the first orphan nuclear receptors discovered, play an important role in the control of cellular energy metabolism. ERRs are required for high-energy production in response to the environmental challenges. ERR-alpha was also identified as an adverse marker for breast cancer progression; ERR-alpha-positive tumors have a poor prognosis. To screen and to identify environmental compounds that perturb the ERR signaling pathways could provide valuable information for potential therapeutic or preventive measures in the treatment of metabolic disease. To differentiate true ERR antagonists or agonist from cytotoxic substances, the assay is multiplexed with cell viability assay.
# Tox21 Assay Protocol Summary:
# The ERR cells were dispensed at 2,000 cells/5 ul/well in 1536-well white plates using a Multidrop dispenser. After the assay plates were incubated at a 37 C/5% CO2 incubator for 6 hours, 23 nL of compounds dissolved in DMSO, positive and negative controls or DMSO only was transferred to the assay plate by a pin tool. The plates were incubated at 37 C for 17.5 hours. 1 ul/well of CellTiter-Fluor reagent was added into the assay plates using a Flying Reagent Dispenser. After 30-minute incubation at 37 C/5% CO2, the fluorescence intensity in the plates was measured using a ViewLux plate reader.
# Potency means the concentration at half of the fitted maximal effect.
SMILES,Potency,"viability change, negative = cytotoxic"
CN(C)C(=S)SC(=S)N(C)C,1.98 µM (active) and 1.54 µM (active) and 1.68 µM (active),
Nc1c2c(nc3ccccc13)CCCC2,,-3.17% [at 42.5 µM] (inactive)
C=C(C)C(=O)OCC(C)O (stereo not given),inactive,
CC12CCC(CC1)C(C)(C)O2,inactive,
Cc1cccc(C)c1,inactive,
CCOC(N)=O,inactive,
O=c1[nH]cnc2c1ncn2[C@H]1CC[C@@H](CO)O1,inactive,
CC(=O)C(=O)O,inactive,
COc1ccc(C(Cl)=C(c2ccc(OC)cc2)c2ccc(OC)cc2)cc1,inactive,
C[C@](N)(Cc1ccc(O)c(O)c1)C(=O)O,inactive,
CNNCc1ccc(C(=O)NC(C)C)cc1,inactive,
O=CC(=O)c1ccccc1,,-9.71% (inactive)
Nc1ccc(O)c([N+](=O)[O-])c1,21.7 µM (active),
CCCc1cc(=O)[nH]c(=S)[nH]1,inactive,
Cc1cc(=O)oc2cc(O)ccc12,inactive,
NS(=O)(=O)O,inactive,
NC(=O)n1c(O)c(C(=O)c2cccs2)c2cc(Cl)ccc21,23.7 µM (active),
CCCCCCc1ccc(O)cc1O,61.3 µM (active),
CCCC[P+](CCCC)(CCCC)CCCC,inactive,
CCOc1ccc(NC(C)=O)cc1,inactive,

SMILES,Potency,"viability change, negative = cytotoxic"
CC(=O)Nc1c(I)c(NC(C)=O)c(I)c(C(=O)O)c1I,inactive,
CN(C)C(=O)Nc1ccc(Cl)c(Cl)c1,inactive,
Nc1c(N=Nc2ccc(-c3ccc(N=Nc4cc(S(=O)(=O)O)c5ccccc5c4N)cc3)cc2)cc(S(=O)(=O)O)c2ccccc12,21.7 µM (active),
Cn1c(=O)c2c(ncn2C)n(C)c1=O,55.1 µM (active) and inactive,
O=C1O[C@H]([C@@H](O)CO)C(O)=C1O,inactive,
F[B-](F)(F)F,inactive,
CS(=O)(=O)OCCCCOS(C)(=O)=O,inactive,
O=C(Nc1ncc([N+](=O)[O-])s1)c1cccs1,13.3 µM (active),
CN(N=O)C(=O)N[C@@H]1[C@@H](O)[C@H](O)[C@@H](CO)O[C@@H]1O,inactive,
C/C=C/C=C/C(=O)O,inactive,
CC1(C)O[C@@H]2C[C@H]3[C@@H]4CCC5=CC(=O)C=C[C@]5(C)[C@@]4(F)[C@@H](O)C[C@]3(C)[C@]2(C(=O)CO)O1,inactive,
O=C1c2c(O)cccc2Cc2cccc(O)c21,inactive,
C=CCc1ccc(O)c(OC)c1,inactive,
CCCCC(CC)C(=O)O (stereo not given),inactive,
CC(=O)CC(c1ccccc1)c1c(O)c2ccccc2oc1=O (stereo not given),inactive,
O=C1NC(=O)C(c2ccccc2)(c2ccccc2)N1,inactive,
O=c1[nH]cc(F)c(=O)[nH]1,31.8 µM (active) and inactive,
Cc1cc(C)nc(NS(=O)(=O)c2ccc(N)cc2)n1,inactive,
CCCCNC(=O)NS(=O)(=O)c1ccc(C)cc1,inactive,
C=C1CC[C@H](O)C/C1=C\C=C1/CCC[C@]2(C)[C@@H]([C@H](C)CCCC(C)C)CC[C@@H]12,54 µM (active),
